# Experimental data reported in PubChem BioAssay AID1224917.
# Calls of active or inactive are those of the source. How the calls were made is not given here.
# Target: Proto-oncogene tyrosine-protein kinase Src (Homo sapiens) (UniProt P12931)
# Experiment: ABL/SRC IC50 fold difference, recombinant kinases – biochemical, recombinant kinase panel, profiling panel (AID 1224917)
# Conditions: 33P substrate incorporation, active compounds read high
# Proto-oncogene tyrosine-protein kinase Src (Homo sapiens), sequence (P12931 whole entry, looked up): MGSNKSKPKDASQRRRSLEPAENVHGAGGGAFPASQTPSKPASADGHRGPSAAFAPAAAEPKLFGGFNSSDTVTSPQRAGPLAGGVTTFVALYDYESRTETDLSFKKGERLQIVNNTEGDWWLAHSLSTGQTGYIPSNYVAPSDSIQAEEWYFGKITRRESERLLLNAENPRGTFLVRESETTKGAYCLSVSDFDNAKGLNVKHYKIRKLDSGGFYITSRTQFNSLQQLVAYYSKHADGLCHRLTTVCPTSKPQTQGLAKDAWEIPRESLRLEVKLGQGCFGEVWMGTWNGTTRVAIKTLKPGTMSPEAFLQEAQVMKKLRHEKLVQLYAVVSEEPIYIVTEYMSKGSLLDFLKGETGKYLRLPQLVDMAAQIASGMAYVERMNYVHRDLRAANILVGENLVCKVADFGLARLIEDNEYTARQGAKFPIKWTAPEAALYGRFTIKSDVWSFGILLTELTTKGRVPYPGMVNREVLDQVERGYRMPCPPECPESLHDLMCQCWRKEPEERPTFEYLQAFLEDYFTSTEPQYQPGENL
compound,measurement,value
COc1cc(-c2nn(CCN3CCC(N(C)C)CC3)c3ncnc(N)c23)ccc1NC(=O)OC(C)(C)C,selectivity fold (ABL/SRC IC50),> 950 (active)
